Records with an inconclusive call do not appear. Active and inactive are the calls of the source. Unless noted, the call rests on the fitted dose curve; in most records, active means well fitted curve in the direction sought with a large enough effect; inconclusive means small, poorly fitted or top-dose-only effect, or another doubt; inactive means no such curve, though single readings can be large; an effect the other way counts as inactive or inconclusive.
Legend:
[1] = qHTS to identify inhibitors of the type 1 interferon - major histocompatibility complex class I in skeletal muscle: primary screen against the NCATS LOPAC collection (AID 1347405); details: iHSKM muscle cells, IFN-b-induced MHC-I HiBiT luminescence, 24 h; series mostly up to 45.9 µM;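 further: lytic HiBiT luminescence reporting HLA-B protein level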
In short: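 Luminescence from HiBiT fused to endogenous HLA-B in CRISPR-engineered human myoblasts served as the read-out. Cells received 4.0 ng/ml IFN-beta plus compound (seven concentrations, 1:4.3 steps, highest 46 uM final) for 24 hrs before lytic detection.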

[2] = qHTS to identify inhibitors of the type 1 interferon - major histocompatibility complex class I in skeletal muscle: primary screen against the NCATS Pharmaceutical Collection (AID 1347407); details: human skeletal muscle cells, IFN-b-induced MHC-I HiBiT luminescence, 24 h; series mostly up to 45.9 µM;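 further: luminescence of HiBiT knocked into endogenous HLA-B as interferon-induced MHC class I level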; further: potency means the concentration at half of the fitted maximal effect
In short: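 HLA-B HiBiT myoblasts, dexamethasone-free growth medium + 4 ng/ml IFN-b; compounds pinned 1 h after seeding, […] from 46 uM; 24 h, 37 C, 5% CO2; lytic HiBiT detection, 10 min RT, luminescence.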

[3] = qHTS for inhibitors of adenylyl cyclases using a fission yeast platform: a pilot screen against the NCATS LOPAC library (AID 1347410); details: S. pombe CHP2027, fbp1-GFP fluorescence, 18 h; series mostly up to 57.5 µM
In short: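 Read-out: fbp1-GFP fluorescence by laser scanning cytometry (488 nm laser), a gain of signal when AC/cAMP-PKA signalling is inhibited. Strain CHP2027 expressing AC9, GNAS and PDE4D2; compounds at up to 57 µM; 18 h, 30C.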

[4] = qHTS to identify inhibitors of the type 1 interferon - major histocompatibility complex class I in skeletal muscle: primary screen against the NCATS Mechanism Interrogation Plate v5.0 (MIPE) Libary (AID 1347411); details: iHSKM cells + IFN-b, HiBiT-tagged MHC-I luminescence, 24 h; series mostly up to 45.8 µM; further: nearly all actives have a fitted effect of over 65% in size; further: potency means the concentration at half of the fitted maximal effect
In short: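 Luminescence from HiBiT-tagged endogenous HLA-B*08:01 served as the MHC class I read-out. CRISPR-engineered C25cl48 human myoblasts received 4.0 ng/ml IFN-beta plus compound for 24 hrs, with an 11-point, 1:3 series topping at 46 uM final.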

[5] = molecular target: Protein phosphatase 1D (Homo sapiens) (UniProt O15297); test: RapidFire Mass Spectrometry qHTS Assay for Modulators of WT P53-Induced Phosphatase 1 (WIP1) (AID 1347424); details: WIP1 dephosphorylation of phosphopeptide, RapidFire MS; series mostly up to 63 µM;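 further: amount of dephosphorylated VEPPL-S-QETFS peptide product formed by WIP1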
Protein phosphatase 1D (Homo sapiens), sequence (O15297 whole entry, looked up): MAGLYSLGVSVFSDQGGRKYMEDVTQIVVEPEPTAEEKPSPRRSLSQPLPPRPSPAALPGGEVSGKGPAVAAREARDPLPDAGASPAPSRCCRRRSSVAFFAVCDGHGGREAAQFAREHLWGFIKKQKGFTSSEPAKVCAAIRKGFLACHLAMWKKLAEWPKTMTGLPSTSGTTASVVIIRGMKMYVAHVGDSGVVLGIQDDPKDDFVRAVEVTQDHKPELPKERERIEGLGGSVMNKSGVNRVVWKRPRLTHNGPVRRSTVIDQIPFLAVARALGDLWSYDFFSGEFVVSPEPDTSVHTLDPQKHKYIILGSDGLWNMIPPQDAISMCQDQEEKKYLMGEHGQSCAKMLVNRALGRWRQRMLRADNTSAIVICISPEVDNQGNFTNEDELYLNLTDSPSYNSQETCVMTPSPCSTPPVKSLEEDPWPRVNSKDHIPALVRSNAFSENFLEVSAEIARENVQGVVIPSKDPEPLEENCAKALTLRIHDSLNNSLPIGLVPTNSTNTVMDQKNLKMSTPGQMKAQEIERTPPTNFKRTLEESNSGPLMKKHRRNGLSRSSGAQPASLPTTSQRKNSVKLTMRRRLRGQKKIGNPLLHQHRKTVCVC
In short: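 10 nM WIP1 + cpd, 1 h RT; + 2 uM VEPPL-pS-QETFS, 5 min RT; stop 0.5% formic acid; labelled product standard 1 uM; RapidFire MS. Buffer 50 mM Tris pH 7.5, 30 mM MgCl2, 1 mM TCEP.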

[6] = molecular target: Protein phosphatase 1D (Homo sapiens) (UniProt O15297); test: Rhodamine-PBP qHTS Assay for Modulators of WT P53-Induced Phosphatase 1 (WIP1) (AID 1347425); details: recombinant WIP1, Rhodamine-PBP phosphate fluorescence, real-time; series mostly up to 57.5 µM
In short: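 The read-out is the change in Rhodamine-PBP fluorescence (f1 - f0, ex 525/em 598 nm) as Pi is released, read each minute for 11 min. Final reaction: 5 nM WIP1, 10 uM phosphopeptide VEPPL-pS-QETFS, 10 uM Rh-PBP, 50 mM Tris-HCl pH 7.5, 30 mM MgCl2. Compound was preincubated with enzyme for 1 hour at room temperature.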

[7] = Validation qHTS assay for inhibitors of Activation Induced Cytidine Deaminase (AID): UDG Counterscreen signal (AID 1347427); details: biochemical UDG counterscreen, fluorescence signal; series mostly up to 115 µM
In short: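 Counterscreen read of UDG activity (2 U/mL, 4/3x) in the FRET deamination format with AID (1 uM, 4/3x), DJC20/DJC23 substrates (250 nM, 4x), 4 h at room temperature. NaOH stop, fluorescence at 560 ex/665 em.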

[8] = molecular target: Single-stranded DNA cytosine deaminase (Homo sapiens) (UniProt Q9GZX7); test: Validation qHTS assay for inhibitors of Activation Induced Cytidine Deaminase (AID): AID signal (AID 1347429); details: Recombinant AID, FRET ssDNA deamination with UDG, fluorescence; series mostly up to 115 µM
Single-stranded DNA cytosine deaminase (Homo sapiens), sequence (Q9GZX7 whole entry, looked up): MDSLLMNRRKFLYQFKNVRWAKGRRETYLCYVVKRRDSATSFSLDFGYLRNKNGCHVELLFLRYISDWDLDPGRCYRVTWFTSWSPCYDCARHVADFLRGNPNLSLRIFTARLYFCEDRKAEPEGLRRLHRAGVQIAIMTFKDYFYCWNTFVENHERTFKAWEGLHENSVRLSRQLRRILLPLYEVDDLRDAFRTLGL
In short: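 Fluorescence at 540 nm excitation and 590 nm emission reports ssDNA cytosine deamination by AID, with UDG in the same well. Compound-treated reactions ran 4 hr at room temperature with DJC20/DJC23 substrate, followed by 30 min NaOH treatment.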

[9] = Primary qHTS for inhibitors of SARS-S pseudo-typed particle cell entry (AID 1479145; calls by dose curve; further: nearly all actives have a fitted effect of over 45% in size); details: SARS-S pseudotyped particle cell entry, luciferase reporter; series mostly up to 57.1 µM
[10] = Primary qHTS for Huh7 cytotoxicity: counterscreen for inhibitors of MERS-S pseudotyped particle cell entry (AID 1479147; calls by dose curve); details: cell viability read-out; series mostly up to 57.1 µM
[11] = Primary qHTS for inhibitors of MERS-S pseudo-typed particle cell entry (AID 1479149; calls by dose curve; further: nearly all actives have a fitted effect of over 60% in size); details: MERS-S pseudotyped particle entry, luciferase; series mostly up to 57.1 µM
[12] = Primary qHTS for Vero E6 cytotoxicity: counterscreen for inhibitors of SARS-S pseudo-typed particle cell entry (AID 1479150; calls by dose curve); details: cell viability; series mostly up to 57.1 µM
[13] = Primary qHTS for inhibitors of La Crosse Virus (LACV) - induced cell death in SH-SY5Y cells (AID 1508616); details: SH-SY5Y LACV cytopathicity rescue, ATP luminescence, 6 d; series mostly up to 4.29 µM;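 further: top concentration of the series differs between compounds; higher means more rescue of cells from virus-induced death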
In short: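 Protection against LACV-induced cell death is scored in SH-SY5Y cells exposed to compounds and virus (0.01 MOI) for 6 days. Data normalized to virus-infected DMSO wells and virus-free DMSO wells.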

[14] = molecular target: Calcium and integrin-binding protein 1 (Homo sapiens) (UniProt Q99828); test: Validation qHTS for Identification of Calcium Integrin Binding protein 1 (CIB1) Competitor (AID 1508618); details: CIB1-GST / FITC-alphaIIb peptide fluorescence polarization; series mostly up to 114 µM
Calcium and integrin-binding protein 1 (Homo sapiens), sequence (Q99828 whole entry, looked up): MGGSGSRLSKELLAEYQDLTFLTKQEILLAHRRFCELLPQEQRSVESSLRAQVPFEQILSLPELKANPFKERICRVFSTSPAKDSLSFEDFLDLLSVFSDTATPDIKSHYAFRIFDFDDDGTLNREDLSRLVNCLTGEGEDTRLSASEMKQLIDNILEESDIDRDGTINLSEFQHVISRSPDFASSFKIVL
In short: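 CIB1-GST (1 uM final) incubated 15 min at room temperature with compounds (up to 114 uM), then FITC-labelled alphaIIb peptide (100 nM) added. FP read (Ex 480/Em 540) after 15 min, pH 7.4 buffer containing 5 mM CaCl2.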

[15] = molecular target: Calcium and integrin-binding protein 1 (Homo sapiens) (UniProt Q99828); test: Primary qHTS for Identification of Calcium Integrin Binding Protein 1 (CIB1) Competitor (AID 1508620); details: CIB1-GST / FITC-alphaIIb peptide fluorescence polarization; series mostly up to 114 µM;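 further: GST tagged CIB1 binding a fluorescein labelled alphaIIb integrin peptide tracer; top concentration of the series differs between compounds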
In short: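 CIB1-GST (1 uM final) and compound incubated 15 min at room temperature before adding FITC-alphaIIb peptide tracer (100 nM final). Competition for binding read by fluorescence polarization (ex 480, em 540) after another 15 min at room temperature.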

Measured: Potency

CCC1(c2ccc(N)cc2)CCC(=O)NC1=O (stereo unspecified)
not listed: [15]
inactive: all other assays above

O=[N+]([O-])O[C@H]1CO[C@H]2[C@@H]1OC[C@H]2O[N+](=O)[O-]
not listed: [1] | [3] | [4] | [7] | [8] | [14]
inactive: all other assays above

CCCCC/C=C\C/C=C\C/C=C\C/C=C\CCCC(=O)NCC(=O)O
inactive: [2] | [5] | [6] | [7] | [13] | [15]

COc1cccc2c1C(=O)c1c(O)c3c(c(O)c1C2=O)C[C@@](O)(C(=O)CO)CC3OC1CC(N2CCOC(OC)C2)C(O)C(C)O1 (stereo partly specified)
inactive: [5] | [6] | [9] | [11] | [12] | [13]
active: [2] 2.97 µM | [4] 93 nM

CCC(C)C(C)(COC(N)=O)COC(N)=O (stereo unspecified)
not listed: [1] | [3] | [4] | [7] | [8] | [14]
inactive: all other assays above

COc1ccc2c(c1OC)C(=O)O[C@H]2[C@@H]1c2cc3c(cc2CCN1C)OCO3
not listed: [4] | [15]
inactive: all other assays above

CN1C(=O)COc2c(C(=O)NC3CN4CCC3CC4)cc(Cl)cc21 (stereo unspecified)
inactive: [2] | [4] | [5] | [6] | [13] | [15]

CC(NC(C)(C)C)C(=O)c1cccc(Cl)c1 (stereo unspecified)
inactive: all assays above

CC(C)N(CCC(C(N)=O)(c1ccccc1)c1ccccn1)C(C)C (stereo unspecified)
not listed: [4] | [6] | [9] | [15]
inactive: all other assays above

Nc1ccc([As](=O)(O)O)cc1
inactive: [2] | [5] | [6] | [9] | [10] | [11] | [12] | [13]

NC(=O)c1cc([N+](=O)[O-])cc([N+](=O)[O-])c1
inactive: [2] | [5] | [6] | [9] | [10] | [11] | [12] | [13]

C[C@]12CC[C@H]3[C@@H](CCC4=CC(=O)CC[C@@H]43)[C@@H]1CC[C@@H]2OC(=O)CCC1CCCCC1
not listed: [1] | [3] | [4] | [7] | [8] | [14]
inactive: all other assays above

CC(C)c1cccc(C(C)C)c1O
not listed: [15]
inactive: all other assays above

O=C1c2ccccc2C(=O)c2ccccc21
not listed: [1] | [3] | [4] | [7] | [8] | [14]
inactive: all other assays above

O=c1[nH]oc2c1CCNC2
not listed: [3] | [4] | [9] | [10] | [11] | [12]
inactive: all other assays above

CCc1cc2c(s1)-n1c(C)nnc1CN=C2c1ccccc1Cl
not listed: [1] | [3] | [4] | [7] | [8] | [14]
inactive: all other assays above

CN1C(=O)CCS(=O)(=O)C1c1ccc(Cl)cc1 (stereo unspecified)
not listed: [11]
inactive: all other assays above

CC(C)(C)NCC(O)c1ccccc1Cl (stereo unspecified)
not listed: [4]
inactive: all other assays above

COC1CC(=C(c2cccs2)c2cccs2)C[N+](C)(C)C1 (stereo unspecified)
not listed: [1] | [3] | [4] | [7] | [8] | [14]
inactive: all other assays above

CNC(C)(C)Cc1ccccc1
not listed: [1] | [3] | [4] | [7] | [8] | [14]
inactive: all other assays above

C=C(C)[C@H]1CN[C@H](C(=O)O)[C@H]1CC(=O)O
not listed: [4] | [15]
inactive: all other assays above

— PubChem BioAssay (NCATS)
